Experimental data taken from PubChem BioAssay (NCATS).
Results filed as inconclusive are left out. The source made the active and inactive calls. Calls come from the whole dose curve; as a rule, active = well fitted curve in the direction sought with a large enough effect; inconclusive = small, poorly fitted or top-dose-only effect, or another doubt; inactive = no such curve, though single readings can be large; an effect the other way counts as inactive or inconclusive.

How the values were obtained:
CRL-7250 = normal cell line; test: Cytotoxic Profiling of Annotated Libraries Using Quantitative High-Throughput Screening (AID 1296008); conditions: Five cell lines viability, CellTiter-Glo ATP luminescence, 48-72 h; max response: hits give low values; note: nearly all actives have a fitted effect of over 60% in size; note: potency is the fitted concentration of half-maximal effect; for max response: % is set by controls: 0 for no effect and ±100 for the full control effect
Procedure, shortened: (§1)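 Cytotoxicity was measured as CellTiter-Glo ATP luminescence, read after 10 min at room temperature. Compound treatment of the cells lasted 48 or 72 hr at 37 degrees Celsius in a qHTS format.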

HaCat [1] = test: as above; conditions: Five cell lines viability, CellTiter-Glo ATP luminescence, 48-72 h; max response: hits give low values
Procedure, shortened: as §1

NIH3T3 [2] = test: as above; conditions: Five cell lines viability, CellTiter-Glo ATP luminescence, 48-72 h; max response: hits give low values
Procedure, shortened: as §1

HACAT [3] = test: qHTS assay to identify novel small-molecules to repurpose for Merkel cell carcinoma treatment (AID 1296009); conditions: MCC and control cell lines, CellTiter-Glo viability, 72 h; at 44.8 µM (top of the series) unless noted; note: nearly all actives have a fitted effect of over 60% in size
Procedure, shortened: (§2)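 72 hr, 37 degree celsius; NPC 8-pt / MIPE 11-pt dose response; compound pinned in DMSO; CellTiter-Glo, 10 min RT, luminescence; normalized to no-cell and DMSO controls.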

NIH3T3 [4] = test: as above; conditions: MCC and control cell lines, CellTiter-Glo viability, 72 h; series mostly up to 44.8 µM
Procedure, shortened: as §2

C33A = test: Primary qHTS to identify gynecologic anti-cancer compounds using libraries of approved drugs and bioactive compounds (AID 1345084); conditions: Gynecologic cancer cell panel viability, ATPlite luminescence, 48 h; series mostly up to 57.5 µM; note: nearly all actives have a fitted effect of over 55% in size; note: potency is the fitted concentration of half-maximal effect; for activity change, negative = cytotoxicity: % is set by controls: 0 for no effect and ±100 for the full control effect
Procedure, shortened: (§3)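 Five-point cytotoxicity, 48 h drug exposure at 37 C, 5% CO2, on cells seeded 16 h beforehand. ATP content read by ATPlite luminescence.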

CAOV3 = test: as above; conditions: Gynecologic cancer cell panel viability, ATPlite luminescence, 48 h; series mostly up to 57.5 µM
Procedure, shortened: as §3

CASKI = test: as above; conditions: Gynecologic cancer cell panel viability, ATPlite luminescence, 48 h; series mostly up to 57.5 µM
Procedure, shortened: as §3

Es-2 = test: as above; conditions: Gynecologic cancer cell panel viability, ATPlite luminescence, 48 h; series mostly up to 57.5 µM
Procedure, shortened: as §3

HeLa = test: as above; conditions: Gynecologic cancer cell panel viability, ATPlite luminescence, 48 h; series mostly up to 57.5 µM
Procedure, shortened: as §3

Hek293T = test: as above; conditions: Gynecologic cancer cell panel viability, ATPlite luminescence, 48 h, control line for the selectivity index; series mostly up to 57.5 µM
Procedure, shortened: as §3

JEG-3 = test: as above; conditions: Gynecologic cancer cell panel viability, ATPlite luminescence, 48 h; series mostly up to 57.5 µM
Procedure, shortened: as §3

OV90 = test: as above; conditions: Gynecologic cancer cell panel viability, ATPlite luminescence, 48 h; series mostly up to 57.5 µM
Procedure, shortened: as §3

KB-3-1 = test: Cytotoxic Profiling of Annotated Libraries Using Quantitative High-Throughput Screening (AID 1296008); conditions: Five cell lines viability, CellTiter-Glo ATP luminescence, 48-72 h; max response: hits give low values; note: nearly all actives have a fitted effect of over 60% in size; note: potency is the fitted concentration of half-maximal effect; for max response: % is set by controls: 0 for no effect and ±100 for the full control effect
Procedure, shortened: as §1

Cc1c(Cl)cccc1S(=O)(=O)Nc1nc(NCCc2ccccc2)nc2c1CN(Cc1ccccc1)CC2
inactive: max response (CRL-7250) 4.69% | outcome (HaCat [1]) | outcome (NIH3T3 [2]) | outcome (HACAT [3]) | Potency (NIH3T3 [4]) | Potency (C33A) | Potency (CAOV3) | Potency (CASKI) | Potency (Es-2) | Potency (HeLa) | Potency (Hek293T) | Potency (JEG-3) | Potency (OV90)

CC(C)(C)C1CCN(C(=O)n2ncc(C(O)(c3ccccc3)c3ccccc3)n2)CC1
inactive: outcome (CRL-7250) | max response (HaCat [1]) -7.63% | max response (KB-3-1) -15.2% | Potency (C33A) | Potency (CAOV3) | Potency (CASKI) | Potency (Es-2) | Potency (HeLa) | Potency (Hek293T) | Potency (JEG-3) | Potency (OV90)

CC(=O)N[C@H]1[C@H](O[C@H]2CC[C@@]3(C)C(CC[C@]4(C)C3CC=C3C5CC(C)(C)CC[C@]5(C(=O)O)C(O)C[C@]34C)C2(C)C)O[C@H](CO[C@@H]2O[C@H](C)[C@H](O)[C@H](O)[C@H]2O[C@@H]2OC[C@@H](O)[C@H](O)[C@H]2O)[C@@H](O)[C@@H]1O (some centres not stated)
inactive: max response (CRL-7250) -3.47% | max response (HaCat [1]) -18.2% | max response (KB-3-1) 3.32% | activity change, negative = cytotoxicity (C33A) 3.31% [at 11.6 µM] | activity change, negative = cytotoxicity (CASKI) 25.2% [at 11.6 µM] | activity change, negative = cytotoxicity (Es-2) 3.97% [at 11.6 µM] | activity change, negative = cytotoxicity (HeLa) 4.55% [at 11.6 µM] | activity change, negative = cytotoxicity (Hek293T) -2.18% [at 11.6 µM] | activity change, negative = cytotoxicity (JEG-3) -18.9% [at 11.6 µM] | activity change, negative = cytotoxicity (OV90) 7.05% [at 11.6 µM]

CC(=O)O[C@H]1CC(C)(C)CC2[C@]13CO[C@@]21CCC2[C@@]4(C)CC[C@H](O[C@@H]5OC[C@H](O[C@@H]6O[C@H](CO)[C@@H](O)[C@H](O)[C@H]6O[C@@H]6OC[C@@H](O[C@@H]7O[C@H](CO)[C@@H](O)[C@H](O)[C@H]7O)[C@H](O)[C@H]6O)[C@H](O)[C@H]5O[C@@H]5O[C@H](CO)[C@@H](O)[C@H](O)[C@H]5O)[C@@](C)(CO)C4CC[C@@]2(C)[C@]1(C)C[C@H]3O (some centres not stated)
inactive: max response (HaCat [1]) 2.18% | max response (KB-3-1) -6.99% | activity change, negative = cytotoxicity (CASKI) -12% [at 6.55 µM] | activity change, negative = cytotoxicity (HeLa) -20% [at 6.55 µM]
active: Potency (CRL-7250) 2190 nM | Potency (Hek293T) 2820 nM

CC(C)(O)C1CC(=O)C2(C)C(CCC3(C)C(c4ccoc4)OC(=O)C4OC432)C12CCC(=O)OC2 (configuration not stated)
inactive: max response (CRL-7250) -9.62% | outcome (HaCat [1]) | outcome (NIH3T3 [2]) | outcome (HACAT [3]) inactive [at 17.4 µM] | Potency (NIH3T3 [4]) | Potency (C33A) | Potency (CAOV3) | Potency (CASKI) | Potency (Es-2) | Potency (HeLa) | Potency (Hek293T) | Potency (OV90)

CN1CCN(c2ccc(OC(F)(F)F)c(Nc3ncc4c(n3)-c3c(c(C(N)=O)nn3CCO)CC4)c2)CC1
active: Potency (HaCat [1]) 259 nM | Potency (KB-3-1) 36.6 nM | Potency (HeLa) 224 nM
inactive: max response (CRL-7250) -11.3% | Potency (OV90)

CCN1C(C)(C)CC(Oc2ccc(C(=O)Nc3ccc(NC(=O)Nc4cc(C(C)(C)C)on4)cc3)nc2)CC1(C)C
inactive: max response (CRL-7250) -1.6% | outcome (HaCat [1]) | outcome (NIH3T3 [2]) | outcome (HACAT [3]) | Potency (NIH3T3 [4]) | Potency (C33A) | Potency (CAOV3) | Potency (CASKI) | Potency (Es-2) | Potency (HeLa) | Potency (Hek293T) | Potency (JEG-3) | Potency (OV90)

COc1ccc2cc3c(NC(=O)c4ccco4)nn(C)c3nc2c1
active: Potency (KB-3-1) 13000 nM
inactive: max response (CRL-7250) -20.9% | max response (HaCat [1]) -26.7% | Potency (C33A) | Potency (CASKI) | Potency (Es-2) | Potency (HeLa) | Potency (Hek293T) | Potency (JEG-3)

O=C(Nc1ccc(-c2ccc(Cl)c(Cl)c2)cc1)C1=C(O)c2ccccc2S(=O)(=O)N1
inactive: outcome (CRL-7250) | max response (HaCat [1]) -6.44% | max response (KB-3-1) -12.4% | Potency (C33A) | Potency (CASKI) | Potency (Es-2) | Potency (HeLa) | Potency (JEG-3) | Potency (OV90)

CCn1c(N)c(C(=O)NC)c(=O)c2ccc(C#CC(C)(O)COC)nc21 (configuration not stated)
inactive: max response (CRL-7250) -33.6% | max response (HaCat [1]) -27.4% | max response (KB-3-1) 1.64% | Potency (C33A) | Potency (CAOV3) | Potency (CASKI) | Potency (Es-2) | Potency (HeLa) | Potency (Hek293T) | Potency (JEG-3) | Potency (OV90)

Cc1c(NC(=O)c2cc3c(s2)CCCC3)cccc1-c1cn(C)c(=O)c(Nc2ccc(C3C(=O)N(C)CCN3C)cc2)n1 (configuration not stated)
inactive: max response (CRL-7250) -5.13% | outcome (HaCat [1]) | outcome (KB-3-1) | outcome (HACAT [3]) | Potency (C33A) | Potency (Es-2) | Potency (Hek293T)

NCC(CNc1nc(Nc2cccc(NC(=O)N3CCCC3)c2)ncc1I)C(=O)c1cccs1 (configuration not stated)
active: Potency (KB-3-1) 11600 nM
inactive: max response (CRL-7250) -26% | outcome (HaCat [1]) | outcome (HACAT [3]) | Potency (C33A) | Potency (CASKI) | Potency (Es-2) | Potency (HeLa) | Potency (Hek293T) | Potency (JEG-3) | Potency (OV90)

CN(C)C(=O)Nc1cc(-c2ccccc2)ccc1N(C)C
inactive: max response (CRL-7250) -26.2% | max response (HaCat [1]) -16% | max response (KB-3-1) -8.42% | Potency (C33A) | Potency (CAOV3) | Potency (CASKI) | Potency (Es-2) | Potency (HeLa) | Potency (Hek293T) | Potency (JEG-3) | Potency (OV90)

O=C(O)CSc1cc(NS(=O)(=O)c2ccc(Br)cc2)c2ccccc2c1O
active: Potency (CRL-7250) 23100 nM | Potency (KB-3-1) 18400 nM
inactive: outcome (HaCat [1]) | outcome (HACAT [3]) | Potency (C33A) | Potency (CASKI) | Potency (Es-2) | Potency (Hek293T) | Potency (OV90)

O=C(Nc1ccc(Cl)cc1)c1ccccc1NCc1ccncc1
inactive: max response (CRL-7250) 0.592% | max response (HaCat [1]) -24.7% | max response (KB-3-1) -12.3% | Potency (C33A) | Potency (CAOV3) | Potency (CASKI) | Potency (Es-2) | Potency (HeLa) | Potency (Hek293T) | Potency (JEG-3) | Potency (OV90)

CCN(CCNC(=O)Nc1ccccc1Br)c1cccc(C)c1
inactive: max response (CRL-7250) -1.67% | max response (HaCat [1]) 0.35% | max response (KB-3-1) 2.25% | Potency (CAOV3) | Potency (CASKI) | Potency (Es-2) | Potency (HeLa) | Potency (Hek293T) | Potency (OV90)
